The other results are listed elsewhere or left out. Inconclusive results are not listed. Active and inactive are the calls of the source. Rule for the calls: active = clear falling dose curves in both reporters; inconclusive = both reporters move, but less clearly or upward; inactive = either reporter flat; the % is the FLuc reporter signal.
assay: Cell-based coincidence reporter assay to measure PMP22 gene transcription in S16 Pmp22-F2sN cells - Confirmatory screen (AID 1508646); conditions: S16 Schwann cells Pmp22-F2sN, dual luciferase, 24 h; series mostly up to 57.5 µM; activity change, negative = inhibition: at the top concentration
From the text: Assay Provider: Jim Inglese Ph.D. National Center for Advancing Translational Science, National Institutes of Health, Rockville, MD CMT is a heterogeneous group of neurological disorders that affect approximately 1 in 2,500 people. In particular, the most common form of CMT, CMT1A is genetically linked to the duplication of the PMP22 gene which leads to Schwann cell overexpression, thus manifesting itself as a typical case of dose-sensitive diseases. To identify small molecule compounds that can mediate the expression of PMP22 we developed a phenotypic assay screening strategy by utilizing genome editing techniques to construct Schwann cell lines containing novel reporter technology to monitor the transcriptional or translational regulation of PMP22. For high sensitivity we use a bioluminescent reporter system embedded in the 3' UTR of the PMP22 gene (S16(c9) Pmp22-F2sN) to identify compounds that inhibit gene expression. […] We can further discriminate the effect of all transcriptionally active molecules on PMP22 translation or stability with an assay that incorporates a short NLuc peptide (HiBiT) at the C-terminus of expressed PMP22 (S16(f8) PMP22-HiBiT) allowing alpha complementation and luminescence detection of membrane-associated PMP22 protein. These assays were screened against the NCATS Sytravon Library Collection. Miniaturization of these assays to 1536-well plate format for quantitative high throughput screening (qHTS) yielded rich data sets immediately from the qHTS assay (S16(c9) Pmp22-F2sN), when compared with data from a cell viability assay (Cell TiterGlo) to identify compounds that decreased the output signals through cellular toxicity to streamline the selection process of actives for subsequent characterization using the HiBiT assay (S16(f8) PMP22-HiBiT).
Cell-based coincidence reporter assay to measure PMP22 gene transcription in S16 Pmp22-F2sN cells PROTOCOL TABLE (format as described by Inglese J, Shamu CE and Guy RK. 2007) SEQUENCE No. (e.g., 1, 2, 3, etc.); PARAMETER (e.g., Cells, Incubation, Reagent, etc.); VALUE and DESCRIPTION. 1. Cells. Add 500-1,000 cells in 4 uL in growth media (DMEM High Glucose, No Phenol Red media + 10% heat-inactivated FBS + 1% Pen/Strep supplemented media) per well into Greiner 1536-well white/solid bottom high base, TC-treated plates. 2. Compounds. Library compounds and controls added at 23nL per well, transferred by Pin Tool. 3. Incubation. Incubate plates at 37C, 5% CO2, 95% RH for 24 h. 4. Reagent. Add 3.5uL Nano-Glo Dual-Luciferase Reporter Assay System reagent 1: Lysis and FLuc reagent per well of Greiner 1536-well plates. 5. Incubation. Incubate plates at room temperature for 10 min., protect from light. 6. Detector. FLuc luminescence measured using CCD-based camera (Viewlux). 7. Reagent. Add 3.5uL Nano-Glo Dual-Luciferase Reporter Assay System reagent 2: Stop&Glo reagent per well of Greiner 1536-well plates. 8. Incubation. Incubate plates at room temperature for 10 min., protect from light. 9. Detector. NLuc luminescence measured using CCD-based camera (Viewlux). NOTES (numbers refer to Sequence numbers above; values are from representative experiments) 6. Luminescence Read #1 (FLuc): Clear filter; Exposure = 10 sec, Gain = High, Speed = Slow, Binning = 2X 9. Luminescence Read #2 (NLuc): Clear filter; Exposure = 1 sec, Gain = High, Speed = Slow, Binning = 2X REFERENCES: 1. Inglese J, Shamu CE and Guy RK, Reporting data from high throughput screening of small molecule libraries, Nature Chemical Biology, 2007, 3(8): 438-441. doi.org/10.1038/nchembio0807-438 2. Yasgar A, Shinn P, Jadhav A, Auld DS, Michael S, Zheng W, Austin CP, Inglese J and Simeonov A, Compound Management for Quantitative High-Throughput Screening. J. Assoc. Lab. Auto., 2008, 13: 79-89. doi: 10.1016/j.jala.2007.12.004
Potency is the fitted concentration of half-maximal effect.

**Q.** For CCCS(=O)(=O)c1ncc(Cl)c(C(=O)Nc2scc(-c3ccccc3)c2C(=O)OCC)n1, which Potency is on record?
**A.** 10.4 µM (active)

**Q.** With COc1cccc(NC(=O)CSC2=Nc3ccccc3C3=NC(CC(=O)NC4CCCCC4)C(=O)N23)c1 (stereo unspecified) as the compound, how does the “activity change, negative = inhibition” value read?
**A.** 13.4% (inactive)

**Q.** For Cc1cc(OCC(=O)NCC2(N(C)C)CCCCC2)cc(C)c1Cl, which “activity change, negative = inhibition” value is on record?
**A.** 0% (inactive)

**Q.** Which Potency does the source give for COc1ccccc1-c1cc(C(F)(F)F)nc(S(=O)(=O)CCCC(=O)Nc2ccc(F)cc2F)n1 here?
**A.** 15.3 µM (active)

**Q.** Which Potency does the source give for Cc1ccccc1CNC(=O)CSc1nnc(C)c2c(C)n(-c3ccccc3)nc12 here?
**A.** 16.3 µM (active)

**Q.** With Cc1cc(F)ccc1NS(=O)(=O)c1ccc(-n2cccn2)cc1 as the compound, how does the “activity change, negative = inhibition” value read?
**A.** -24.1% (inactive)

**Q.** With CCCCOc1ccc(CN2C(=O)C(=O)c3cc(Br)cc(C)c32)cc1OC as the compound, how does the Potency read?
**A.** 10.9 µM (active)

**Q.** Which Potency does the source give for Cc1ccc(CCNC(=O)C2CCN(c3nnc(-n4cccc4CNc4ccc(C)cc4)s3)CC2)cc1 here?
**A.** 15.1 µM (active)

**Q.** For CCOC(=O)C1CCN(C(=O)CSc2c3c(nc4ccc(Cl)cc24)CCCC3)CC1, which Potency is on record?
**A.** 17.3 µM (active)

**Q.** With O=C(CCS(=O)(=O)c1ccccc1)N(Cc1cccnc1)c1nc2c(F)cccc2s1 as the compound, how does the Potency read?
**A.** 12.3 µM (active)

**Q.** Which “activity change, negative = inhibition” value does the source give for O=C(c1ccc2c(c1)N(Cc1ccc(F)cc1)C(=O)c1ccccc1S2(=O)=O)N1CCN(c2ccccn2)CC1 here?
**A.** -19.8% (inactive)

**Q.** With Cc1ccc(NC(=O)c2nc(S(=O)(=O)Cc3cccc(C)c3)ncc2Cl)cc1 as the compound, how does the Potency read?
**A.** 13.1 µM (active)

**Q.** Which Potency does the source give for COc1ccccc1Nc1c2c(nc3ccc(NC(=O)/C=C/c4cc(OC)c(OC)c(OC)c4)cc13)CCCC2 here?
**A.** 12.2 µM (active)

**Q.** With CCOc1ccc(NC(=O)c2c(NC(=O)Cc3ccccc3)sc3c2CCC(C)C3)cc1 (stereo unspecified) as the compound, how does the Potency read?
**A.** 16.5 µM (active)

**Q.** For CCc1ccc(NC(=O)CN2CCSc3ccc(S(=O)(=O)N4CCCC4)cc32)cc1, which “activity change, negative = inhibition” value is on record?
**A.** -36.8% (inactive)

**Q.** With Cc1sc(C2C(C#N)=C(N)N(c3cccc(Cl)c3)C3=C2C(=O)CCC3)cc1CN1CCOCC1 (stereo unspecified) as the compound, how does the “activity change, negative = inhibition” value read?
**A.** -27.6% (inactive)
